Compound activity (PubChem BioAssay)
uPA surface inh: inhibitors of cell surface uPA generation | cell surface uPA generation assay, qHTS | Potency, µM (doses to about 38.3 µM), hits mostly inhibitors | 330,000 tested, 0.31% active; active = well fitted inhibition curve with a large enough effect; inconclusive = small, poorly fitted or top-dose-only effect; inactive = no such curve, though single readings can be large or run the other way; tested in mouse RAW 264.7 cells; also: nearly all actives have a fitted effect of over 55% in size
Rab9 prom act: Rab9 promoter activation; Huh7 Rab9 promoter-luciferase reporter, luminescence, 24 h; Potency, µM (top dose mostly 9.22 µM), actives largely listed as activators; 320,000 tested, 2.8% active; AID 485297; also: nearly all actives have a fitted effect of over 60% in size
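Luminescence from Amplite-detected luciferase (10 minutes, ambient) reports Rab9 promoter activation. Before that, stable Rab9-luciferase Huh7 cells (1500/well, reduced-serum OP-MEM I plus 10% FBS) were exposed to compound for 24 hours at 37C.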
SMN2 splice enh: enhancers of SMN2 splice variant expression; Potency, µM (top dose mostly 46.1 µM), actives largely listed as activators; HEK293 SMN2-luciferase splicing reporter, luminescence, 30-36 h; AID 1458; 210,000 tested, 2.8% active; also: nearly all actives have a fitted effect of over 55% in size
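qHTS luciferase splicing reporter: luminescence rises when SMN2 exon 7 is included in transfected HEK293 cells. Compound exposure lasted 30-36 h at 37C, with 4.5 mM final sodium butyrate as control, followed by a ONE-Glo read.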
NPC1 promoter act: NPC1 promoter activation; Huh7 NPC1 promoter luciferase reporter, 24 h; Potency, µM (doses to about 9.22 µM), actives largely listed as activators; 320,000 tested, 2.4% active; AID 485313; also: nearly all actives have a fitted effect of over 60% in size
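In 1536-well qHTS, Huh7 cells harboring an NPC1 promoter–luciferase construct received compound for 24 h; activation was quantified by luminescence following luciferase reagent addition.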
FLuc modulator: inhibits or activates purified firefly luciferase, miR-21 counter-screen; P08659; purified FLuc, Km substrates, luminescence inhibition; Potency, µM (doses to about 57.5 µM), hits mostly inhibitors; 360,000 tested, 6.9% active; AID 588342; also: nearly all actives have a fitted effect of over 55% in size
Target sequence (P08659 whole entry, looked up): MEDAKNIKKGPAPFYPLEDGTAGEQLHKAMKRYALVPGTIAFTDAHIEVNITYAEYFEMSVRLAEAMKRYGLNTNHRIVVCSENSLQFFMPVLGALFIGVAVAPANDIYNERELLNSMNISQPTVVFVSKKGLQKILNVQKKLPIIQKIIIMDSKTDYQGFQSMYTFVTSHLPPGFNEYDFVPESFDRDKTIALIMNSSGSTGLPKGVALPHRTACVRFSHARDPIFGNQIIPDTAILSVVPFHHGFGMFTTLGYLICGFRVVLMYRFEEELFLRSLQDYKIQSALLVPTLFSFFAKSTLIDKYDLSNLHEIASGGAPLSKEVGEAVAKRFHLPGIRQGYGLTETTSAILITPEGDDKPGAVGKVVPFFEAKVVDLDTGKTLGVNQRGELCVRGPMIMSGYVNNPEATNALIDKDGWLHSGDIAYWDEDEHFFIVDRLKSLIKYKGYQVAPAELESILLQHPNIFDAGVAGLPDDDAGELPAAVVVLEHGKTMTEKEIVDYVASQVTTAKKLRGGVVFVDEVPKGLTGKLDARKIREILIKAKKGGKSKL
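Biochemical qHTS of compounds, final roughly 60 µM downward over six points, against 10 nM purified firefly luciferase using Km concentrations of substrates (10 uM D-luciferin, 10 uM ATP) in Tris acetate pH 7.5 buffer; luminescence output.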
ELG1 genotox: induces genotoxicity in HEK293T cells with luciferase-tagged ELG1; HEK293T ELG1-luciferase reporter, luminescence, 16 h; Potency, µM (series often up to 46 µM), most hits filed as activators; 330,000 tested, 1.3% active; also: nearly all actives have a fitted effect of over 60% in size
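Quantitative HTS format in 1536-well plates. HEK293T ELG1-luciferase reporter cells receive test compound and are incubated 16 hr at 37 °C, 5% CO2; ONE-Glo added, 30 min room temperature, then luminescence read.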
A number is an active result; – = inactive; ? = inconclusive; · = no result given; [ ] = dose if it differs, or a comment. An excerpt weighted towards active compounds, which were near 7.3% of everything screened. Unless noted, calls follow the shape of the dose curve; as a rule, active = well fitted curve in the direction sought with a large enough effect; inconclusive = small, poorly fitted or top-dose-only effect, or another doubt; inactive = no such curve, though single readings can be large; an effect the other way counts as inactive or inconclusive.

SMILES | uPA surface inh | Rab9 prom act | SMN2 splice enh | NPC1 promoter act | FLuc modulator | ELG1 genotox
COc1ccc(N/C=C\C(=O)c2ccc3ccccc3c2)cc1 | – | 2.82µM | · | 2µM | ? | –
CN(C(=O)CSc1cn(CC(=O)N2CCCC2)c2ccccc12)c1ccccc1 | · | · | · | · | – | ·
O=C(CCN1C(=O)/C(=C/C=C/c2ccccc2)SC1=S)Nc1cccnc1 | – | ? | ? | – | 1.07µM | ?
Cc1cc(C)nc(-n2nc(C)c3c2N(Cc2ccccc2)C(=O)CC3c2ccc(Cl)cc2)n1 (stereo not drawn) | · | · | · | · | – | ·
O=C(CSc1nnc(NC(=O)c2ccco2)s1)NC1CCCC1 | – | – | – | – | – | –
CC(C)(C)C(=O)OCc1nc(-c2ccc(C(F)(F)F)cc2)cs1 | – | – | · | – | 15µM | –
CNC(=O)c1sc(-c2ccccc2)nc1C | – | – | – | – | ? | ?
Cc1cccc(NC(=O)c2ccc(C(=O)c3ccccc3)cc2)n1 | – | ? | · | ? | 9.53µM | 20.6µM
O=C(NCC(c1cccnc1)N1CCc2ccccc21)c1cccc(F)c1 (stereo not drawn) | · | · | · | · | – | ·
CCCOc1ccc(N2C(=O)C/C(=C\c3ccccc3)C2=O)cc1 | – | – | · | – | – | –
O=C(COc1ccc(Cl)cc1Cl)NC(=O)NC1CCCC1 | – | ? | · | ? | 9.5µM | ?
CC(NC(=O)c1cc(-c2ccc(Cl)cc2)on1)c1ccccc1 (stereo not drawn) | · | · | – | · | – | ·
COc1cc2c(cc1OC)CN(c1ccc([N+](=O)[O-])cc1Cl)CC2 | – | – | – | – | – | –
c1ccc(-c2ccc3c(c2)NCCN3)cc1 | – | –[1.84 µM] | · | ? | 13µM | –
COc1cc2nc3c4ccccc4n(CC#N)c3nc2cc1OC | · | – | – | ? | ? | –
O=[N+]([O-])c1cccc(-c2nc(-c3ccccc3)no2)c1 | – | 4µM | · | 6.3µM | 1.3µM | ?
O=C(CNC(=O)c1cccs1)c1ccc([N+](=O)[O-])cc1 | – | 2.8µM | ? | ? | 24µM | ?
COc1ccc(-c2cc(C(=O)OCC(=O)N3CCOCC3)c3ccccc3n2)cc1 | – | · | · | · | · | –
COc1cccc(NC(=O)COc2ccccc2)c1 | – | – | · | ? | ? | ?
Clc1ccc2c(c1)-n1cc(-c3ccccc3)nc1CO2 | · | · | ? | · | 21.3µM | ·
O=C(CC1S/C(=N/N=C/C=C/c2ccccc2)NC1=O)Nc1ccc(C(=O)O)cc1 (stereo not drawn) | – | – | – | – | 13µM | –
Cc1cc(Cl)ccc1OCC(=O)N1CCCCC1 | – | – | ? | ? | 17µM | 21µM
O=C(Nc1ccc2c(c1)OCO2)c1ccc2c(c1)OCO2 | – | 0.56µM | 5µM | 0.79µM | 2.1µM | ?
COc1ccc2nc(NC(=O)CSc3cn[nH]n3)sc2c1 | – | 4µM | · | ? | 6.7µM | ?
C/C(CC(=O)Nc1ccccn1)=N\NC(=O)c1ccc(C)cc1 | – | – | – | – | – | –
SMILES | uPA surface inh | Rab9 prom act | SMN2 splice enh | NPC1 promoter act | FLuc modulator | ELG1 genotox
Brc1ccc(/C=N/Nc2ccccc2)cc1 | – | ? | – | – | 16.9µM | ?
Cc1ccc(Nc2nc(N)c3ccccc3n2)cc1Cl | 7.9µM | 0.63µM | · | 0.56µM | 0.95µM | ?
COc1ccc(-c2noc(-c3ccccc3Cl)n2)cc1OC | – | 2.5µM | 5.6µM | 3.2µM | 2.7µM | ?
O=C(Nc1ccncc1)c1cc2ccccc2cc1O | – | 1.4µM | · | 2µM | 1.7µM | ?
O=C(CNC(=O)c1ccc(Cl)c([N+](=O)[O-])c1)OC1CCCCC1=O (stereo not drawn) | – | – | · | – | – | –
Cc1ccc(NC(=O)c2ccc3c(c2)OCCO3)nc1 | 3.2µM | 0.35µM | · | 0.63µM | 1.3µM | ?
Cc1ccc(NC(=O)Cn2c(=O)c(C(F)(F)F)nc3ccccc32)c(C)c1 | · | · | · | · | – | ·
Cc1nnc(NC(=O)c2sc3ccccc3c2Cl)s1 | – | 1µM | 12.6µM | 1.26µM | 0.379µM | ?
CN(C)c1ccc(C=Nc2ccccc2C(N)=O)cc1 | – | 0.794µM | 12.6µM | 3.16µM | 1.51µM | 10.3µM
COc1cccc(C(=O)Nc2cccc(C(=O)NCC(C)C)c2)c1 | – | – | – | – | ? | –
O=C(Nc1ccccc1)c1cccc2c(=O)c3c([nH]c12)CCCC3 | · | · | · | · | – | ·
COc1ccc(C2CC(=O)c3cc(-c4nc(-c5cccc([N+](=O)[O-])c5)cs4)c(=O)n(-c4ccccc4C)c3C2)cc1 (stereo not drawn) | · | · | – | · | – | ·
Nc1nc2ccc(-c3nc4ccccc4o3)cc2s1 | – | 0.631µM | 7.94µM | 1.12µM | 1.35µM | ?
CCOC(=O)N1CCC(NC(=O)c2cnn(-c3ccc(C)cc3)c2-n2cccc2)CC1 | · | · | · | · | – | ·
O=[N+]([O-])c1cccc(-c2noc(COc3ccccc3)n2)c1 | – | – | – | – | ? | –
c1ccc(-c2cc(-c3ccccc3)on2)cc1 | – | 1.4µM | · | 1.4µM | 0.76µM | 5.8µM
Cc1ccc(C(=O)Nc2ccc(C(=O)N/N=C/c3ccccn3)cc2)cc1 | – | ? | · | – | 15.1µM | –
Cc1cccc(NS(=O)(=O)c2ccc3c(c2)OCCO3)c1 | – | – | 14µM | – | – | –
Cc1csc(NC(=O)c2oc3ccccc3c2C)n1 | – | 3.55µM | · | 3.16µM | 1.69µM | ?
CO[C@]12C(COC(N)=O)C3=C(C(=O)C(C)=C(N)C3=O)N1CC1NC12 (stereo partly drawn) | · | · | – | · | · | ·
Oc1ccc(/C=N/Nc2ccc(C(F)(F)F)cn2)c(O)c1 | · | – | · | – | 12µM | ?
O=C(O)CCNC(=O)/C(=C\C=C\c1ccccc1)NC(=O)c1ccccc1 | – | – | · | – | – | –
CCN(C(=O)c1cc2cc3ccc(C)cc3nc2o1)c1ccc(OC)cc1 | – | – | – | – | ? | –
CC1=C(C(=O)Nc2ccccc2)C(c2cccs2)n2nc(SCc3ccccc3F)nc2N1 (stereo not drawn) | · | · | – | · | – | ·
CC(=O)N[C@H](Cc1ccc(O)cc1)C(=O)O | · | · | –[9.22 µM] | · | · | ·
SMILES | uPA surface inh | Rab9 prom act | SMN2 splice enh | NPC1 promoter act | FLuc modulator | ELG1 genotox
CC(=O)/C=C(\C)Nc1ccccc1O | 7.9µM | – | · | – | – | –
CCOC(=O)C1CCN(c2ncnc3c2cnn3-c2ccc(OC)cc2)CC1 | · | – | – | – | ? | –
Cc1ccc(SCCSc2nc(C)cc(=O)[nH]2)cc1 | – | ? | · | ? | 5.36µM | 23.1µM
COc1cccc(N2CCN(C(=O)c3ccc(NC(=O)c4nsc5ccccc45)cc3)CC2)c1 | · | · | · | · | 1.2µM | ·
COc1ccc(C(=O)Nc2ccc3nc(C)sc3c2)cc1OC | – | ? | · | – | ? | –
Cc1csc2c(N3CCN(C(=O)c4ccc(C(C)(C)C)cc4)CC3)ncnc12 | – | – | · | – | 27µM | –
Cc1ccc2[nH]c3ccccc3c(=O)c2c1 | – | – | · | ? | 17µM | –
CCn1c(NCc2ccc(OC)c(OC)c2)nc2ccccc21 | · | · | – | · | – | ·
O=C(NNc1ncnc2c1cnn2-c1ccccc1)c1cccs1 | – | – | – | – | ? | –
Cc1nc2cnc(Oc3ccccc3)nc2n(CCc2ccccc2)c1=O | · | · | – | · | · | ·
COc1ccc(OC)c(S(=O)(=O)N2Cc3ccccc3CC2C(=O)Nc2nccs2)c1 (stereo not drawn) | – | ? | 35µM | – | –[2.3 µM] | –
O=C(NC(=S)Nc1ccccc1O)c1ccc(Cl)cc1Cl | – | ? | – | ? | 19µM | ?
